# Laboratory results: PubChem BioAssay AID2058 (Sanford-Burnham Center for Chemical Genomics, 2009)
# The campaign covered roughly 290,000 compounds. About 150 (0.052%) were called active. For the sample, actives were picked, then their nearest neighbours and some compounds at random. Results with a measured potency or affinity are listed apart. Values without a mark were called inactive.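 The calls were made as follows: active = inhibition of at least 50% with at least 30 cells and total cytoplasm GFP at most 10,000,000; inconclusive = under 30 cells or total GFP of 10,000,000 plus; inactive = the rest.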
# Target: G-protein coupled receptor 35 (Homo sapiens) (UniProt Q9HC97)
# Assay: GPR35 antagonists blocking zaprinast-driven arrestin recruitment, primary screen, imaging, U2OS, beta-arrestin-GFP, zaprinast agonist (AID 2058)
# Settings: U2OS GPR35 beta-arrestin-GFP translocation imaging, zaprinast antagonism; at 10 µM; stronger effect = higher value
# Sequence of G-protein coupled receptor 35 (Homo sapiens) (Q9HC97 whole entry, looked up): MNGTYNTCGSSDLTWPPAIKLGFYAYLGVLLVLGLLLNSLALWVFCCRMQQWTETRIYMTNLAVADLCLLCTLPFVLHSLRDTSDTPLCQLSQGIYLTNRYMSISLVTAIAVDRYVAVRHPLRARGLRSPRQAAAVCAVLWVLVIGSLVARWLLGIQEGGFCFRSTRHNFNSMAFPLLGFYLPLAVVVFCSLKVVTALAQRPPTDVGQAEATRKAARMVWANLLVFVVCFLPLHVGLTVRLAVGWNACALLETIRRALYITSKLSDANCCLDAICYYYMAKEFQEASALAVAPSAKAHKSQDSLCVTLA
row,Structure (SMILES),inhibition
1,O=C(OCc1cc(Cl)ccc1OC(F)F)c1ccc([N+](=O)[O-])o1,8.7%
2,CCOC(=O)N1CC=C2C(C#N)=C(N)C(C#N)(C#N)[C@H](c3cccs3)C2C1 (stereo partly specified),12.4%
3,O=C(O)c1ccc(Nc2cc(Cl)c3nonc3c2[N+](=O)[O-])cc1,8.7%
4,O=C1C2C3C=CC(C3)C2C(=O)N1CCCCCCN1C(=O)C2C3C=CC(C3)C2C1=O (stereo unspecified),-2%
5,Cc1nc(N2CCC(C)CC2)c2c(C)c(C(=O)Nc3ccc(C)c(F)c3)sc2n1,24.7%
6,CCOC(=O)c1ccccc1NC(=O)Cn1cnc2c(oc3ccccc32)c1=O,8.3%
7,CC(=O)c1cccc(NC(=O)/C(=C\c2ccco2)NC(=O)c2ccco2)c1,-5.7%
8,CCCCn1c(=N)n(CC(=O)c2ccc(OC)cc2)c2ccccc21,-0.5%
9,CCOC(=O)CC1C(=O)NCCN1c1nc2c(C)cccn2c(=O)c1/C=C1\SC(=S)N(C(C)CC)C1=O (stereo unspecified),55.7% (active)
10,COc1ccc(C(=O)/C=C/C(=O)N(CC(=O)NC2CCCCC2)CC2CCCO2)c(O)c1 (stereo unspecified),69.1% (active)
11,CCC1CCCCN1S(=O)(=O)c1ccc(NC(=O)c2ccncc2)cc1 (stereo unspecified),-21.5%
12,C/C(=N\NC(=O)c1cc(-c2ccc(C)s2)[nH]n1)c1ccncc1,-6.8%
13,Cc1ccccc1C(=O)N1CCCN(C(=O)c2ccccc2C)CC1,-12.2%
14,C=CCn1c(SCC(=O)N(C)C2CCS(=O)(=O)C2)nnc1-c1ccncc1 (stereo unspecified),11.4%
15,COc1cc([N+](=O)[O-])cc(/C=C2/SC(=S)N(Cc3ccccc3)C2=O)c1O,2.7%
16,O=c1ccc2cc3c4c(c2o1)CCCN4CCC3,22.1%
17,CCN1CC=C2C(C#N)=C(N)C(C#N)(C#N)C(CCc3ccccc3)C2C1 (stereo unspecified),90.4% (active)
18,O=C(O)COc1ccc(/C=C/C(=O)c2ccc3ccccc3c2)cc1,12.2%
19,CC(C)N1CC=C2C(C#N)=C(N)C(C#N)(C#N)C(c3ccccc3)C2C1 (stereo unspecified),69% (active)

row,Structure (SMILES),inhibition
1,CCC(NC(=O)NC1CCCCC1)c1ccccc1 (stereo unspecified),103% (active)
2,Oc1ccc(Nc2nc(-c3ccccc3F)nc3ccccc23)cc1,-5.3%
3,CN1CC=C2C(C#N)=C(N)C(C#N)(C#N)[C@H](c3cccc(Cl)c3)C2C1 (stereo partly specified),101% (active)
4,O=C(CN1C(=O)S/C(=C\C=C\c2ccccc2)C1=O)Nc1ccc(C(=O)O)cc1,-0.2%
5,CCOc1ccc(/C=C2/SC(=O)NC2=S)cc1,5.9%
6,COc1cccc(/C=C2\SC(=S)N(CCC(=O)Nc3ccc(O)cc3)C2=O)c1,-4.8%
7,O=C(CSc1nnc(C2CCCCC2)o1)N1CCCCC1,11.7%
8,O=C(COC(=O)Cc1ccsc1)Nc1ccc(Cl)c(S(=O)(=O)N2CCOCC2)c1,23.9%
9,COc1ccc(NC(=O)/C(Cl)=C(/Cl)S(=O)Cc2ccccc2)cn1 (stereo unspecified),9.5%
10,COc1cc(N2CCCC2)c(OC)cc1/C=C(/C#N)c1cccc(F)c1,30.4%
11,CC1(C)CC(NCCN2CCN(C3=CC(=C(C#N)C#N)CC(C)(C)C3)CC2)=CC(=C(C#N)C#N)C1,-1%
12,CCCc1ccc(/C=C2\C(=O)c3ccccc3C(O)=C2C(=O)OCC)cc1,21.2%
13,CCCCC[C@H]1CN(CCCC)C(=O)[C@@H]1CC(=O)NCc1ccc(OC)cc1,8.5%
14,O=c1cc(N=Nc2ccc(Cl)cc2)[nH]c(=O)[nH]1,52.2% (active)
15,N#C/C(=C\c1ccc(N2CCOCC2)o1)C(=O)NC1CCCCC1,8.1%
16,N=C1/C(=C\c2ccc(-c3cc(Cl)cc(Cl)c3)o2)C(=O)N=C2SC=C(c3ccccc3)N12,-4.5%
17,CSc1ccc(C2c3[nH]c4ccccc4c3CCN2C(=O)c2ccnn2C)cc1 (stereo unspecified),-11.7%
18,Cn1c(=O)cc(OCC(=O)NCCc2ccc(Cl)cc2)c2ccccc21,13.1%
19,O=C(/C=C/c1c[nH]c2ccccc12)c1ccccc1,-6.3%

row,Structure (SMILES),inhibition
1,N#CC(C#N)=C1C=C2C=C(N3CCOCC3)CCC2CC1 (stereo unspecified),1.7%
2,O=C(Nc1ccccn1)C1(c2ccccc2)CCCC1,3%
3,CCCC1C2CN(C(C)C)CC=C2C(C#N)=C(N)C1(C#N)C#N (stereo unspecified),112% (active)
4,COc1ccc(/C=N/n2cnc3c([nH]c4ccc(C)cc43)c2=O)cc1CN1CCCC1,1.2%
5,Cc1ccc2oc(C(=O)Nc3ccc(S(=O)(=O)Nc4ncccn4)cc3)c(C)c2c1,18.7%
6,O=C(Cn1cncn1)N/N=C/c1cccnc1,-13.5%
7,O=C(COC(=O)Cn1cnc2ccccc2c1=O)Nc1cc(Cl)ccc1[N+](=O)[O-],-6.5%
8,COc1c(S(=O)(=O)Nc2cccnc2)ccc(Cl)c1Cl,0.5%
9,COc1ccc(OC)c(NC(=O)C2CCN(S(=O)(=O)c3cccs3)CC2)c1,4.3%
10,COc1cccc(Nc2nc(N)c([N+](=O)[O-])c(N3CCOCC3)n2)c1,0.4%
11,Cc1ccc(/C(C#N)=C\c2ccc(N3CCOCC3)o2)cc1,27.2%
12,COc1ccc(C(=O)NNS(=O)(=O)c2ccccc2)cc1,-5.9%
13,CCOc1ccc(CNc2ccc3c(c2)nc(C)n3C)cc1,4.9%
14,N#C/C(=C/c1ccc(N2CCOCC2)o1)C(=O)NC1CCCCC1,9.2%
15,Cc1ccc(/C=C2/SC(=S)N(CCC(=O)N3CCN(c4ccccc4)CC3)C2=O)cc1,-11.1%
16,N#CC1=C(N)C(C#N)(C#N)C(c2ccncc2)C2CN(C(=O)OCc3ccccc3)CC=C12 (stereo unspecified),-3%
17,COC(=O)c1cnn(-c2ccccc2)c1/C=N/NC(=S)Nc1ccccc1,35.2%
18,CC(C)N1C(=O)S/C(=C\c2ccc(-c3ccc(Cl)c(C(=O)O)c3)o2)C1=O,-27.6%
